Bioassay records deposited in PubChem BioAssay by The Scripps Research Institute Molecular Screening Center.
Sampled rows, rich in hits. Any-hit rate of the full collection: about 3.4%.
FBW7 act: FBW7 E3 ligase activators, primary screen, biochemical, AlphaScreen, human; AlphaScreen FBW7–phospho-cyclin E peptide binding, activator screen; normalized activity (activation), % at 26.1 µM; 0.13% of 650,000 active; in the data active means normalized activity above about 1.9%;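 further: purified mutant Fbw7 with reduced substrate affinity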
TEAD-YAP block: TEAD-YAP interaction inhibition, primary screen, TEAD-YAP interaction inhibitor project, luminescence, HEK-TIYL cells; inhibition, % at 9.12 µM; AID 1259422, 2018; 1.4% of 640,000 active; TEAD-Gal4/YAP UAS-luciferase luminescence; in the data active means inhibition above about 32%
MITF primary: MITF inhibitors, primary screen, biochemical, AlphaScreen, human; Microphthalmia-associated transcription factor (Homo sapiens), O75030; AlphaScreen MITF homodimerization, bead proximity signal; inhibition, % at 2.6 µM; 0.91% of 650,000 active; AID 1259374, 2018; in the data active means inhibition above about 50%
Target sequence (O75030 whole entry, looked up): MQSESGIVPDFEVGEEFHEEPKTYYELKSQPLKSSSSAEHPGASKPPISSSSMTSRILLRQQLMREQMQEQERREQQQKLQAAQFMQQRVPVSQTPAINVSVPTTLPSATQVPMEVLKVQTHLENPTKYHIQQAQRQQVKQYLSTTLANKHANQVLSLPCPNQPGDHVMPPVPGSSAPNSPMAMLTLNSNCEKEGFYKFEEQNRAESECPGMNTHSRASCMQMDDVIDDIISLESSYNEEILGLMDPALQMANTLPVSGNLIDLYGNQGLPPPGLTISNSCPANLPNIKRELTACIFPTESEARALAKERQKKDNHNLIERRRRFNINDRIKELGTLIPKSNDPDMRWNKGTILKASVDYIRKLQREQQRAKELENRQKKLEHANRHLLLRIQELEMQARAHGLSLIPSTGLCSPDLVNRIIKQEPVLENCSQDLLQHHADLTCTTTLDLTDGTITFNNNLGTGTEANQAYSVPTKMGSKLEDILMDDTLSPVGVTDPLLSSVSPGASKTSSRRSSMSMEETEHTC
GPR151 ag: activators of human GPR151, primary screen, cell-based, PathHunter beta-arrestin, luminescence; PathHunter beta-arrestin GPR151 cells; activation, % at 11.2 µM; 1% of 650,000 active; in the data active means activation above about 4.9%
A number is an active result; – = inactive.

SMILES	FBW7 act	TEAD-YAP block	MITF primary	GPR151 ag
COc1ccc(N(CC(=O)c2ccc(C3CCCCC3)cc2)C2=NCCCCC2)c(OC)c1	–	55	–	–
COc1ccccc1/C=C/c1nc2ccccc2c(=O)o1	–	–	–	–
COc1ccc(/C=C2\SC(=S)N(CCC(=O)OCCN3CCOCC3)C2=O)cc1	–	53.5	–	–
CC(C)(C)C(=O)N1CCC[C@@H](Cn2nc(-c3cccs3)ccc2=O)C1	–	66	–	–
COc1ccc(/C=N/Nc2nnc(C)c(=O)[nH]2)cc1	–	–	–	–
CCCS(=O)(=O)c1ncc(Cl)c(C(=O)Nc2ccc(CC)cc2)n1	–	–	–	–
O=C(CN1C(=O)COc2cc(S(=O)(=O)N3CCCCC3)ccc21)NC1CCCCCC1	–	–	–	–
CCOC(=O)c1ccc(NC(=O)c2sc(NC(=O)c3cc(OC)c(OC)c(OC)c3)c(C(=O)OCC)c2C)cc1	–	–	–	–
COc1ccc(OC)c(S(=O)(=O)N2CCCC(c3[nH]ncc3C)C2)c1 (stereo not drawn)	–	–	–	–
COc1ccc(C2CC(c3c(O)cc(C)oc3=O)=NCCS2)c(OC)c1 (stereo not drawn)	–	42	–	–
C=CCNc1nc(N)c(C(N)=NC#N)s1	–	74	–	–
CN(C(=O)Cn1ncc2c(=O)oc3ccccc3c21)C1CCCCC1	–	–	–	–
COCCNCCOc1ccc2ccccc2c1Br	–	–	–	–
CCNC(=O)c1cc2c(=O)n3cccc(C)c3nc2n(Cc2ccco2)c1=N	–	57.6	–	–
Cc1ccc(-c2cccc3cnc(Nc4ccc5c(c4)OCO5)nc23)cn1	–	32.8	–	–
N/C(=N\OC(=O)c1ccc(I)cc1)c1ccccn1	–	81	–	–
Cc1ccc(N2C(=O)C3C4CC(=O)C(c5ccccc54)C3C2=O)cc1 (stereo not drawn)	–	–	–	–
O=C(COC(=O)c1ccc2c(c1[N+](=O)[O-])C(=O)c1ccccc1C2=O)NC1CC1	–	–	–	–
CCN1CCN(c2nn3c(=O)c4c5c(sc4nc3c3ccccc23)CCCC5)CC1	–	–	–	–
COc1cccc(/C=N/Nc2ccc([N+](=O)[O-])cc2)c1O	–	–	–	–
CN1CCc2c(sc3c2C(=O)NC(c2ccc(O)c(O)c2)N3)C1 (stereo not drawn)	–	–	66	–
CCCN1C(=O)c2ccc(C(=O)Nc3ccc(O)cc3C)cc2C1=O	–	–	–	–
COc1ccc(CN(CCCN(C)C)CCCN(C)C)cc1OC	–	–	–	–
O=C(CSc1nnc2nc[nH]n12)Nc1cnccn1	–	–	–	–
C=C(Br)CN1C(=O)c2ccccc2C1=O	–	–	–	–
SMILES	FBW7 act	TEAD-YAP block	MITF primary	GPR151 ag
Cc1sc(NC(=O)c2ccccc2)c(CN(C)C)c1C	–	–	–	–
Cc1cccn2c(=O)c3cc(C(=O)NC4CCCCC4)c(=N)n(CCCn4ccnc4)c3nc12	2.1	–	–	–
COc1ccc(N2C(N)=C(C#N)C(c3cc(OC)c(OC)c(OC)c3)C3=C2CCCC3=O)cc1 (stereo not drawn)	–	54	–	–
OCCC1CCCCN1c1ccnc2c(-c3ccc(Cl)cc3)cnn12 (stereo not drawn)	–	47	–	–
COC(=O)c1c(N)sc(C(=O)Nc2cc(C)ccc2C)c1C	–	79.3	–	–
Cc1cc(C(=O)COC(=O)c2ccccc2O)c(C)n1Cc1cccs1	–	88.8	–	–
CCCCN1C(=O)S/C(=C\c2ccc(O)c(OC)c2)C1=O	–	–	–	–
Cc1ccc2nc(-c3ccc(O)cc3)sc2c1	–	98.0	–	–
Nc1nc(Nc2ccccc2F)nc2ccccc12	–	57	–	–
Cc1cnc(Nc2ccc(-n3ccnc3)cc2)nc1Nc1ccc2c(c1)OCO2	–	60.5	–	–
O=C1NC(=O)C(CCCc2ccccc2)(C2CCN(C(=O)Cc3cccs3)CC2)N1 (stereo not drawn)	–	–	–	–
CC1(C)C(=O)OC(c2ccc(Br)cc2)C2(CCCCC2)C1=O (stereo not drawn)	–	–	–	–
Cc1cc(C)cc(OCC(=O)OCc2c(C)noc2C)c1	–	–	–	–
CCOc1cc(C)c(C(C)C)cc1S(=O)(=O)N1CCN(C)CC1	–	–	–	–
O=c1[nH]c(/C=C/c2ccc3c(c2)OCO3)nc2ccccc12	–	56	–	–
Cc1ccc(-c2cc(-c3ccccc3)no2)c(O)c1	–	52	–	–
CCN(CC)S(=O)(=O)c1cc(C(=O)Nc2cccc(O)c2)ccc1C	–	85	–	–
CNC(=O)c1cc2c(=O)n3cc(C)ccc3nc2n(Cc2ccc(C)cc2)c1=N	–	–	–	–
COCCCNC(=O)/C(C#N)=C/c1c(Oc2cc(C)cc(C)c2)nc2c(C)cccn2c1=O	–	33	–	–
CCC/C=N/NC(=O)c1ccc(O)cc1	–	–	–	–
CC/C(C)=N\NC(=O)c1cc(-c2ccccc2)nc2ccccc12	–	–	–	–
Cc1cc(N2CCN(C)CC2)nc2ccc(NC(=S)NCCN3CCOCC3)cc12	–	–	–	–
c1ccc(-n2cnc3c(NC4CC4)nc(Nc4ccc(N5CCOCC5)cc4)nc32)cc1	–	33	–	–
Cc1ccc(NC(=O)CSc2nnc(NC(=O)COc3ccc(Cl)cc3)s2)cc1	–	–	–	–
CCOC(=O)N1CCc2c(sc(NC(=O)c3cc(Cl)sc3Cl)c2C#N)C1	–	32	–	–
SMILES	FBW7 act	TEAD-YAP block	MITF primary	GPR151 ag
COc1cccc2cc(C(=O)NCc3ccco3)c(=Nc3ccc(C(=O)O)cc3)oc12	–	46	–	–
N#CC1=C(N)Oc2ccc3ccccc3c2C1c1ccccc1F (stereo not drawn)	–	52.2	–	–
COc1ccccc1-n1cnc(N)c1C(=O)c1ccccc1	–	53.3	–	–
O=C(OC[C@H]1O[C@H](OC(=O)c2cc(O)c(O)c(OC(=O)c3cc(O)c(O)c(O)c3)c2)[C@H](OC(=O)c2cc(O)c(O)c(OC(=O)c3cc(O)c(O)c(O)c3)c2)[C@@H](OC(=O)c2cc(O)c(O)c(OC(=O)c3cc(O)c(O)c(O)c3)c2)[C@@H]1OC(=O)c1cc(O)c(O)c(OC(=O)c2cc(O)c(O)c(O)c2)c1)c1cc(O)c(O)c(OC(=O)c2cc(O)c(O)c(O)c2)c1	–	–	111.5	–
COc1ccccc1NC(=O)c1c(OC)cccc1OC	–	–	–	–
C=CCNc1cc(-c2ccccc2)nc(-c2ccccn2)n1	–	88	–	–
Cc1nn(C)c(C)c1-c1nc2c(NCc3cccc(C(F)(F)F)c3)ncnc2n1C(C)C	–	–	–	–
CC(=O)O[C@H]1CC(=O)OC(C)(C)[C@@H]2CC(=O)[C@]3(C)[C@H](CC[C@@]4(C)[C@H](c5ccoc5)OC(=O)[C@H]5O[C@]543)[C@@]12C	–	–	–	–
O=C1NC(=O)N(Cc2ccco2)C(=O)/C1=C\c1ccc2c(c1)OCO2	–	–	72.4	–
Cc1cc(C)cc(C(=O)OCC(=O)N2CCCC2)c1	–	–	–	–
CCOC(=O)C(C#N)C1(O)C(=O)c2ccccc2C1=O (stereo not drawn)	–	–	57	–
CCC1CCCCN1Cc1ccc(C(=O)NCc2cn3cc(C)sc3n2)c(=O)[nH]1 (stereo not drawn)	–	–	–	–
Nc1ccc2nc(SCC(=O)N3CCN(c4ccc(Cl)cc4)CC3)sc2c1	–	51	–	–
